The record followed here is PubChem BioAssay (NCI).

Compounds without any hit were thinned out: in the full panel of roughly 79,000, 15% have a hit. The source made the active and inactive calls. Cut-off read from the data, not from the text of the source: active = growth inhibition above about 70%; inactive = the rest.

A short description of the first assay: NCI Yeast Anticancer Drug Screen. Data for the mlh1 rad18 strain (AID 175). The conditions noted are these: S. cerevisiae mlh1 rad18 strain growth inhibition; at 5.0 µM (retest, dose inferred, filed as 0.5); active compounds read high. An outline of the steps:
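Read-out is yeast growth inhibition, calculated against vehicle-only controls. The compound was applied to a strain engineered with DNA damage repair alterations.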
For `CC(CC(C#CCN(C)C)N(C)C)CC(C)(C)C` (stereo not drawn), the growth inhibition is 6% (inactive).
Same read-out and setting: next, `CCCCCCCCCCNC(=O)C[n+]1cccc(C(=O)NCc2ccccc2)c1`: 11% (inactive).
For the molecule `Cc1ccc(N2C(N)=C(C#N)C(C#N)(C#N)C2c2ccccc2)cc1` (stereo not drawn), the growth inhibition is 25% (inactive).
Consider `O=[N+]([O-])c1cccc(Cl)c1C(Nc1nncs1)Nc1nncs1`, for which the growth inhibition was 3% (inactive).
Regarding `CCCC(C(=O)OCCNC1CCCCC1)c1ccccc1` (stereo not drawn), the growth inhibition was 2% (inactive).
On the same count and under the same terms, next, `BrCc1ccc([Si](c2ccccc2)(c2ccccc2)c2ccc(CBr)cc2)cc1`: 3% (inactive); `CCCCC(O)(c1ccccc1)C(O)(c1ccccc1)c1c(F)c(F)c(F)c(F)c1F` (stereo not drawn): -4% (inactive).
On the same count and under the same terms, next, `C/C=C\C=N\NC(N)=S`: 2% (inactive); `NCCc1ccc2oc3cc(=O)c4ccccc4c-3nc2c1`: 3% (inactive); `CC(C)=CCc1ccc(O)cc1`: 1% (inactive).
Same read-out and setting: the figure for `CCCCCCCCCCCCCC/[N+]([O-])=C/c1ccc([N+](=O)[O-])o1` is 8% (inactive); for `Fc1ccc(CSC(=S)Nc2ccc(Br)cc2)cc1` it is 21% (inactive).
`C/C(=N\NC(=S)N1CCN(C2CCCCC2)CC1)c1ccccn1`: the growth inhibition was 15% (inactive).
The same measure, in the same setting: the figure for `Cc1ccccc1N=Nc1sc(N)nc1-c1ccccc1` is -1% (inactive); for `CN(c1ccc(C(N)=O)cc1)c1c(O)c2ccccc2[nH]c1=O` it is 0% (inactive); for `Fc1ccc(CSC(=S)Nc2cccc(C(F)(F)F)c2)cc1` it is 7% (inactive).
In the case of `COc1ccccc1C(C)c1ccc2ccccc2c1C(=O)O` (stereo not drawn), the growth inhibition is 2% (inactive).
On the same count and under the same terms, next, `CNC(=O)OCc1c(-c2ccccc2)c(-c2ccccc2)n(-c2ccc(OC)cc2)c1COC(=O)NC`: 23% (inactive).
Take `Cc1cc(SCC(=O)c2ccc(Cl)cc2)cc(C)[o+]1`: the growth inhibition is -9% (inactive).
As to `Cn1cnc([N+](=O)[O-])c1Sc1nc2ccccc2s1`, the growth inhibition was 64% (inactive).
As for `CCOC(=S)SSC(=S)NCCNC(=S)SSC(=S)OCC`, the growth inhibition was 11% (inactive).
Still for that read-out and setting: next, `Cc1nc(C)c(C(=O)NNC(=O)C[N+](C)(C)C)cc1C(=O)NNC(=O)C[N+](C)(C)C`: 17% (inactive); `CC/C(=C(\CC)c1ccc(O)c(CN(CC)CC)c1)c1ccc(OC)cc1`: 5% (inactive); `CC(C)N(C(=O)CC1(O)CCCCC1)C(C)C`: 0% (inactive).
`CCCCN(CCCC)CC(O)c1cc(-c2ccc(Cl)cc2)nc2cc(C)ccc12` (stereo not drawn): the growth inhibition is 33% (inactive).
The same measure, in the same setting: next, `C/C(=C\c1ccccc1Cl)c1ccccn1`: 10% (inactive); `O=C(OC1C2CCC2C2CC21)c1cc([N+](=O)[O-])cc([N+](=O)[O-])c1` (stereo not drawn): 42% (inactive).
On the same count and under the same terms, next, `O=c1[nH]c2c([N+](=O)[O-])cc(Cl)cc2nc1/C=C(\O)c1ccc(F)cc1`: -3% (inactive).
Same read-out and setting: the figure for `CC(=O)N[C@H]1CC[C@H]2[C@@H]3CCC4=CC(=O)CC[C@]4(C)[C@H]3CC[C@]12C` is -4% (inactive); for `CC12OC(=O)C(C(N)=O)=C1C=C(c1ccccc1)CC2c1ccccc1` (stereo not drawn) it is 11% (inactive); for `Cn1c2nc(-[n+]3ccccc3)nc-2c([O-])n(C)c1=O` it is -1% (inactive).
Consider `COc1cc(NCCCCCCCC2CCCCN2)c2ncccc2c1` (stereo not drawn), for which the growth inhibition is 32% (inactive).
For `Nc1ncnc(N2CCOCC2)c1N`, the growth inhibition was -4% (inactive).
Same read-out and setting: next, `CCCCCCCCCCCCNCC(=O)O`: 3% (inactive); `O=C(O)C1C2CC3CC(C2)CC1C3` (stereo not drawn): 0% (inactive).
The same measure, in the same setting: the figure for `CC(=O)OC1CCC2(C)C(=CCC3C2CCC2(C)C3CC(C(N)=O)C2C(C)=O)C1` (stereo not drawn) is -1% (inactive); for `CC1(C)CC(=N/O)/C(=N/O)C(=N\NC(N)=S)/C1` it is -3% (inactive).
Same read-out and setting: next, `CCCCCCCCCCCCCCCCCC1=NCCN1`: -1% (inactive).
Regarding `O=c1c2ccccc2c2ccccc2c(=O)n1-c1cc2c3ccccc3ccc2c2ccccc12`, the growth inhibition is 5% (inactive).

Staying with this assay, now noted: S. cerevisiae mlh1 rad18 strain growth inhibition; at 50.0 µM (retest, dose inferred, filed as 5.0); active compounds read high.
Turning to `CC(CC(C#CCN(C)C)N(C)C)CC(C)(C)C` (stereo not drawn), the growth inhibition is -5% (inactive).
Take `CCCCCCCCCCNC(=O)C[n+]1cccc(C(=O)NCc2ccccc2)c1`: the growth inhibition was 99% (active).
Turning to `Cc1ccc(N2C(N)=C(C#N)C(C#N)(C#N)C2c2ccccc2)cc1` (stereo not drawn), the growth inhibition was 88% (active).
On the same count and under the same terms, the figure for `O=[N+]([O-])c1cccc(Cl)c1C(Nc1nncs1)Nc1nncs1` is 82% (active); for `CCCC(C(=O)OCCNC1CCCCC1)c1ccccc1` (stereo not drawn) it is 18% (inactive).
As to `BrCc1ccc([Si](c2ccccc2)(c2ccccc2)c2ccc(CBr)cc2)cc1`, the growth inhibition was -30% (inactive).
Turning to `CCCCC(O)(c1ccccc1)C(O)(c1ccccc1)c1c(F)c(F)c(F)c(F)c1F` (stereo not drawn), the growth inhibition is 99% (active).
Still for that read-out and setting: next, `C/C=C\C=N\NC(N)=S`: 1% (inactive); `NCCc1ccc2oc3cc(=O)c4ccccc4c-3nc2c1`: 41% (inactive); `CC(C)=CCc1ccc(O)cc1`: 97% (active).
Same read-out and setting: next, `CCCCCCCCCCCCCC/[N+]([O-])=C/c1ccc([N+](=O)[O-])o1`: 79% (active); `Fc1ccc(CSC(=S)Nc2ccc(Br)cc2)cc1`: 99% (active); `C/C(=N\NC(=S)N1CCN(C2CCCCC2)CC1)c1ccccn1`: 85% (active).
Take `Cc1ccccc1N=Nc1sc(N)nc1-c1ccccc1`: the growth inhibition was 95% (active).
With `CN(c1ccc(C(N)=O)cc1)c1c(O)c2ccccc2[nH]c1=O`, the growth inhibition was 63% (inactive).
As to `Fc1ccc(CSC(=S)Nc2cccc(C(F)(F)F)c2)cc1`, the growth inhibition was 99% (active).
Same read-out and setting: the figure for `COc1ccccc1C(C)c1ccc2ccccc2c1C(=O)O` (stereo not drawn) is 94% (active).
Same read-out and setting: the figure for `CNC(=O)OCc1c(-c2ccccc2)c(-c2ccccc2)n(-c2ccc(OC)cc2)c1COC(=O)NC` is 97% (active).
For `Cc1cc(SCC(=O)c2ccc(Cl)cc2)cc(C)[o+]1`, the growth inhibition was 78% (active).
Consider `Cn1cnc([N+](=O)[O-])c1Sc1nc2ccccc2s1`, for which the growth inhibition is 98% (active).
The same measure, in the same setting: the figure for `CCOC(=S)SSC(=S)NCCNC(=S)SSC(=S)OCC` is 78% (active); for `Cc1nc(C)c(C(=O)NNC(=O)C[N+](C)(C)C)cc1C(=O)NNC(=O)C[N+](C)(C)C` it is 14% (inactive).
The same measure, in the same setting: next, `CC/C(=C(\CC)c1ccc(O)c(CN(CC)CC)c1)c1ccc(OC)cc1`: 99% (active); `CC(C)N(C(=O)CC1(O)CCCCC1)C(C)C`: -9% (inactive); `CCCCN(CCCC)CC(O)c1cc(-c2ccc(Cl)cc2)nc2cc(C)ccc12` (stereo not drawn): 98% (active).
In the case of `C/C(=C\c1ccccc1Cl)c1ccccn1`, the growth inhibition was 27% (inactive).
As for `O=C(OC1C2CCC2C2CC21)c1cc([N+](=O)[O-])cc([N+](=O)[O-])c1` (stereo not drawn), the growth inhibition is 99% (active).
Regarding `O=c1[nH]c2c([N+](=O)[O-])cc(Cl)cc2nc1/C=C(\O)c1ccc(F)cc1`, the growth inhibition was 65% (inactive).
On the same count and under the same terms, the figure for `CC(=O)N[C@H]1CC[C@H]2[C@@H]3CCC4=CC(=O)CC[C@]4(C)[C@H]3CC[C@]12C` is 95% (active); for `CC12OC(=O)C(C(N)=O)=C1C=C(c1ccccc1)CC2c1ccccc1` (stereo not drawn) it is 83% (active); for `Cn1c2nc(-[n+]3ccccc3)nc-2c([O-])n(C)c1=O` it is 8% (inactive).
For the molecule `COc1cc(NCCCCCCCC2CCCCN2)c2ncccc2c1` (stereo not drawn), the growth inhibition was 96% (active).
Same read-out and setting: next, `Nc1ncnc(N2CCOCC2)c1N`: -6% (inactive).
The same measure, in the same setting: the figure for `CCCCCCCCCCCCNCC(=O)O` is 55% (inactive); for `O=C(O)C1C2CC3CC(C2)CC1C3` (stereo not drawn) it is 82% (active); for `CC(=O)OC1CCC2(C)C(=CCC3C2CCC2(C)C3CC(C(N)=O)C2C(C)=O)C1` (stereo not drawn) it is 70% (active).
`CC1(C)CC(=N/O)/C(=N/O)C(=N\NC(N)=S)/C1`: the growth inhibition was 62% (inactive).
Still for that read-out and setting: the figure for `CCCCCCCCCCCCCCCCCC1=NCCN1` is 97% (active); for `O=c1c2ccccc2c2ccccc2c(=O)n1-c1cc2c3ccccc3ccc2c2ccccc12` it is 9% (inactive).
